Only some compounds are listed: those with a hit (about 4% of all), similar ones and a draw of the others.
Mtb FBA inh = Mtb FBA enzyme inhibitors, primary screen, biochemical, fluorescence, strain H37Rv; purified M. tuberculosis FBA, fluorescence read-out; actives 2.3% (n = 360,000); AID 588726, 2011; inhibition, % at 1 µM; Fructose-bisphosphate aldolase (Mycobacterium tuberculosis (strain ATCC 25618 / H37Rv)), …; in the data active means inhibition above about 27%;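 further: 0% = vehicle and 100% = reference inhibitor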
Target sequence (P9WQA3 whole entry, looked up): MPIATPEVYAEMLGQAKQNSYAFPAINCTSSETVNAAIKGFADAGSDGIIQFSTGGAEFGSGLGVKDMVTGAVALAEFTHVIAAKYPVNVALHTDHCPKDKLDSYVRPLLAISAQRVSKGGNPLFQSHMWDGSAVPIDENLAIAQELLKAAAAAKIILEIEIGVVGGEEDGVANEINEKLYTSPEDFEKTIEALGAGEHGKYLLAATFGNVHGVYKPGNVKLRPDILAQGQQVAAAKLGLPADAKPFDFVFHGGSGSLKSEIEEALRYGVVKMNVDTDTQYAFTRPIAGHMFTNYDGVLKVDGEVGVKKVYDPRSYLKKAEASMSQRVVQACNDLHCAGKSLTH
GDH-TPI counter = GDH-TPI coupling enzyme inhibitors, primary screen, artefact control for M. tuberculosis FBA inhibitor project, biochemical, absorbance, full deck; inhibition, % at 4.8 µM; GDH-TPI coupled enzyme counterscreen, NADH absorbance; actives 1.2% (n = 360,000);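 further: 0% = DMSO wells and 100% = wells lacking the enzyme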
Mtb betalactam = beta-lactam sensitization of Mtb H37Rv, H37Rv; AID 434955, 2010; actives 0.27% (n = 330,000); M. tuberculosis H37Rv growth with meropenem, percent inhibition; inhibition, % at 25 µM; call rule not given here;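 further: growth measured after seven days incubation then overnight dye step; 0% = bacteria only wells and 100% = bacteria with antibiotic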
MazF activator = activators of E. coli MazEF toxin-antitoxin RNase, primary screen, biochemical, fluorescence, uHTS | activation, % at 20 µM | actives 0.32% (n = 350,000) | AID 504720, 2011 | Endoribonuclease toxin MazF (Escherichia coli (strain K12)), P0AE70 | FAM/BHQ RNA-DNA oligo cleavage fluorescence, 5 h; in the data active means activation above about 50%
Target sequence (P0AE70 whole entry, looked up): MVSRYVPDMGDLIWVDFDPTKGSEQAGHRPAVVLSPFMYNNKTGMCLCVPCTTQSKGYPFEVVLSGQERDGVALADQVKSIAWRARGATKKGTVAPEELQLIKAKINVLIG
CCHFV vOTU inh = CCHFV vOTU protease inhibitors, primary screen, biochemical, Pep-AMC substrate, fluorescence | Crimean-Congo hemorrhagic fever virus L polyprotein viral ovarian tumor (vOTU) protease … | inhibition, % at 11.5 µM | actives 0.55% (n = 370,000) | AID 651958, 2012; further: 0% = vehicle wells with enzyme and 100% = no enzyme wells
* = called active by the depositor; ? = inconclusive; nt = no result given; + = active, no number. Unless noted, no stated cut-off is given here; in the data, active means inhibition above about 30%; inactive means the rest.

SMILES	Mtb FBA inh	GDH-TPI counter	Mtb betalactam	MazF activator	CCHFV vOTU inh
O=c1c(-c2nc3ccccc3s2)cccn1Cc1ccc(Cl)cc1	142*	10	-16	10	-46
COc1cccc(C(=O)Nc2nnc(-c3ccccc3)s2)c1	19	36*	1	-5	0
COc1ccc(-c2cc(=O)oc3cc(OC(C)C(=O)O)ccc23)cc1 (stereo not given)	4	7	4	-3	0
Cc1cccn2cc(-c3c[nH]c4ccccc34)nc12	195*	4	10	6	-63
Cc1ccccc1C1C(C#N)=C2NC(=O)c3c(sc4c3CCCCC4)N2C2=C1C(=O)CC(C)(C)C2 (stereo not given)	nt	nt	-5	nt	nt
C[C@@H]1CCN(C2CC2)S(=O)(=O)c2ccc(N3CCC[C@H]3C)cc2O1	nt	nt	nt	nt	-3
COC(=O)[C@@]1(C(C)C)N=C(c2cc(OC)c(OC)c(OC)c2)[C@]2(O1)C(=O)N(Cc1cn(Cc3ccccc3)nn1)c1ccc(F)cc12	nt	nt	nt	nt	5
Oc1c(Br)cc(/C=N/n2c(-c3ccccc3)n[nH]c2=S)c(O)c1Br	4	36*	-6	10	nt
C=CCCC(=O)N1C[C@H]2CON(C)[C@H]2C[C@H]1c1ccccc1Br	-1	-14	nt	-1	-6
O=c1c(Cl)c(N/N=C/c2ccc(Br)cc2)cnn1-c1ccccc1	3	56*	85	46	4
O=C(Nc1cccc(C(F)(F)F)c1)OCCCN1CCC2(CCC(c3ccccc3)CC2)C1=O (stereo not given)	nt	nt	nt	nt	20
CCC1=NN2C(=N)/C(=C\c3cccn3-c3c(C)cccc3C)C(=O)N=C2S1	5	44*	3	-6	17
C=CCn1c(N)c(C(=O)OC(C)CC)c2nc3ccccc3nc21 (stereo not given)	167*	20	nt	7	-207
COC(=O)c1ccc(-c2ncc[nH]2)cc1	+	3	-6	-6	-43
COc1ccc(/C=C(/NC(=O)c2ccccc2)C(=O)N/N=C/c2ccncc2)cc1	2	35*	8	0	-2
CC(C)(C)C(=O)CSc1nc(N)cc(=O)[nH]1	2	35*	-4	1	-9
COc1ccc(C(=O)Nc2nnc(-c3ccco3)s2)cc1	12	46*	1	-2	-11
CCO/C=C1/C(=O)N(c2ccc(OC)cc2)C(=O)c2ccccc21	12	-1	8	6	7
CNc1cncc(-c2ccc(S(C)(=O)=O)cc2)n1	171*	16	nt	nt	-316
Cc1cc(N2CCN(Cc3nc(-c4ccc(Cl)cc4)oc3C)CC2)cc(C)n1	4	8	6	-3	-4
Cc1ccccc1CN1CCCCC(NC(=O)C(C)(C)C)C1=O (stereo not given)	nt	nt	nt	nt	-3
CCCS(=O)(=O)Nc1c(C(=O)O)[nH]c2ccc(OC)cc12	129*	1	-7	8	-30
CC1(C)Cc2c(sc(/N=C/N3CCCCC3)c2C#N)C(C)(C)N1	-6	31*	4	-5	14
CC1(c2nnnn2-c2ccc(F)cc2)CCCC(=O)N1CCc1c[nH]c2ccccc12 (stereo not given)	nt	nt	nt	nt	0
CC(C)[C@@H]1NC(=O)[C@H]2C[C@@]3(c4ccccc4)c4ccccc4N[C@H]3N2C1=O	nt	nt	nt	nt	6
SMILES	Mtb FBA inh	GDH-TPI counter	Mtb betalactam	MazF activator	CCHFV vOTU inh
COC(=O)COc1c(/C=C\c2nc(O)c([N+](=O)[O-])c(=O)[nH]2)cccc1OC	-3	32*	2	6	-2
O=C(Cn1c(C(=O)O)cc2ccccc21)c1ccccc1	0	4	-3	-13	-12
COc1cc(/C=C/C(=O)c2c(O)cc(C)oc2=O)cc(OC)c1O	-6	34*	79	-86	-2
Oc1ccccc1C=NN=Cc1c(O)ccc2ccccc12	6	8	nt	+	2
CCCCNC(=O)C[C@H]1C[C@@]2(C(=O)OC)C(=C[C@H](C(C)C)O[C@@H]2C2CC2)N(Cc2cccc3ccccc23)C1=O	nt	nt	nt	nt	15
CCOc1ccc(-n2c(SCC(=O)Nc3ccc(S(=O)(=O)Nc4nccs4)cc3)nnc2-c2ccncc2)cc1	nt	nt	nt	nt	1
Cc1nc2ccccc2c2oc(C(=O)NCCCN3CCCC3=O)cc12	6	14	3	8	7
Cc1ccc(C(=O)Nc2nnc(S(=O)(=O)N3CCCCCC3)s2)cc1	3	17	3	4	4
O=C(Nc1ccc(Nc2ccccc2)cc1)c1ccc(Cl)c([N+](=O)[O-])c1	0	2	8	78*	5
COCCn1c(=N)c(C(=O)NCCc2ccccc2)cc2c(=O)n3cccc(C)c3nc21	117*	-2	-4	16	-100
CC[C@@H](CCCc1ccc(F)cc1)CN(Cc1ccc(OC)cc1)S(=O)(=O)c1ccc(C)cc1	nt	nt	nt	nt	2
COC(=O)c1cc(CC(=O)c2ccc(O)cc2O)c(C)o1	1	36*	5	5	-3
COc1cccc(C(=O)Nc2nnc(S(=O)(=O)Nc3cccc(C)c3)s2)c1	6	37*	4	7	6
C[C@H]1[C@@H](c2ccccc2)Oc2c(Cl)cccc2S(=O)(=O)N1C	nt	nt	nt	nt	-4
NC(=O)c1nn(-c2ccccc2)nc1N	+	5	0	5	-88
N#Cc1ccc(/C=N/NC(=S)Nc2ccc(S(=O)(=O)N3CCOCC3)cc2)cc1	0	40*	-2	5	9
C=CC(C)N1C(=O)S/C(=C\c2ccc(N3CCOCC3)cc2C)C1=O (stereo not given)	3	9	-2	43	-3
COc1cc2ccc(=O)oc2cc1OCC(O)C(C)(C)O (stereo not given)	138*	21	-4	2	-142
CCN1CCN(C(=O)C2CCC(=O)N(Cc3cccc(C(F)(F)F)c3)C2)CC1 (stereo not given)	-2	7	-2	3	-28
C=CCNC(=S)N/N=C/c1cn(C)c2ccccc12	1	32*	37	-8	6
O=C(c1c(F)cccc1F)N1CCC(Oc2cccnc2)CC1	nt	nt	nt	nt	1
CCCCC1(C)OC(=O)C(=Cc2c[nH]c3ccccc23)C(=O)O1 (stereo not given)	-1	5	6	235*	7
C=CCN1C(=O)S/C(=C\c2ccc(N3CCOCC3)cc2C)C1=O	-2	12	1	103*	2
CN1C=CC=C/C1=C1/N=C(c2ccccc2)OC1=O	5	0	1	-3	3
Oc1oc(-c2ccccc2)nc1C=Nc1ccccc1	-2	22	6	5	0
